Sampled rows, rich in hits. Any-hit rate of the full collection: about 12%.
HP1b binding inh – HP1-beta chromodomain-methylated histone interaction inhibition | P83916 | AlphaScreen HP1-beta / biotin-H3K9me3 peptide binding | Potency, µM (doses to about 114 µM), for inactives: top-dose activity change, negative = inhibition, actives largely listed as inhibitors | hit rate 0.56% among 390,000 | AID 540317; also: nearly all actives have a fitted effect of over 70% in size
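HP1-beta protein (50 nM final) preincubated 30 min at room temperature with biotinylated H3(1-18)K9me3 peptide (50 nM) in PBS pH 7.4, 0.01% Tween-20, then compound added for 30 min. AlphaScreen streptavidin donor/nickel chelate acceptor beads (10 ug/mL final), 30 min dark, luminescence read.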
PLK1 PBD inh – inhibitors of human PLK1 polo-box domain binding; P53350; Plk1 PBD binding of FITC phosphopeptide, fluorescence polarization; Potency, µM, without a hit: max response, negative = inhibition, hits mostly inhibitors; hit rate 2.8% among 360,000; AID 720504; also: series mostly up to about 57 µM; % is scaled to controls: 0 for no effect and ±100 for the full control effect; nearly all actives have a fitted effect of over 65% in size
BAZ2B inh – blocks human BAZ2B | Q9UIF8 | Potency, µM (doses to about 114 µM), without a hit: at the highest dose activity change, negative = inhibition, actives largely listed as inhibitors | AlphaScreen BAZ2B-H3K14Ac peptide displacement | hit rate 4.4% among 360,000; also: % is scaled to controls: 0 for no effect and ±100 for the full control effect; nearly all actives have a fitted effect of over 60% in size
Target sequence (Q9UIF8 whole entry, looked up): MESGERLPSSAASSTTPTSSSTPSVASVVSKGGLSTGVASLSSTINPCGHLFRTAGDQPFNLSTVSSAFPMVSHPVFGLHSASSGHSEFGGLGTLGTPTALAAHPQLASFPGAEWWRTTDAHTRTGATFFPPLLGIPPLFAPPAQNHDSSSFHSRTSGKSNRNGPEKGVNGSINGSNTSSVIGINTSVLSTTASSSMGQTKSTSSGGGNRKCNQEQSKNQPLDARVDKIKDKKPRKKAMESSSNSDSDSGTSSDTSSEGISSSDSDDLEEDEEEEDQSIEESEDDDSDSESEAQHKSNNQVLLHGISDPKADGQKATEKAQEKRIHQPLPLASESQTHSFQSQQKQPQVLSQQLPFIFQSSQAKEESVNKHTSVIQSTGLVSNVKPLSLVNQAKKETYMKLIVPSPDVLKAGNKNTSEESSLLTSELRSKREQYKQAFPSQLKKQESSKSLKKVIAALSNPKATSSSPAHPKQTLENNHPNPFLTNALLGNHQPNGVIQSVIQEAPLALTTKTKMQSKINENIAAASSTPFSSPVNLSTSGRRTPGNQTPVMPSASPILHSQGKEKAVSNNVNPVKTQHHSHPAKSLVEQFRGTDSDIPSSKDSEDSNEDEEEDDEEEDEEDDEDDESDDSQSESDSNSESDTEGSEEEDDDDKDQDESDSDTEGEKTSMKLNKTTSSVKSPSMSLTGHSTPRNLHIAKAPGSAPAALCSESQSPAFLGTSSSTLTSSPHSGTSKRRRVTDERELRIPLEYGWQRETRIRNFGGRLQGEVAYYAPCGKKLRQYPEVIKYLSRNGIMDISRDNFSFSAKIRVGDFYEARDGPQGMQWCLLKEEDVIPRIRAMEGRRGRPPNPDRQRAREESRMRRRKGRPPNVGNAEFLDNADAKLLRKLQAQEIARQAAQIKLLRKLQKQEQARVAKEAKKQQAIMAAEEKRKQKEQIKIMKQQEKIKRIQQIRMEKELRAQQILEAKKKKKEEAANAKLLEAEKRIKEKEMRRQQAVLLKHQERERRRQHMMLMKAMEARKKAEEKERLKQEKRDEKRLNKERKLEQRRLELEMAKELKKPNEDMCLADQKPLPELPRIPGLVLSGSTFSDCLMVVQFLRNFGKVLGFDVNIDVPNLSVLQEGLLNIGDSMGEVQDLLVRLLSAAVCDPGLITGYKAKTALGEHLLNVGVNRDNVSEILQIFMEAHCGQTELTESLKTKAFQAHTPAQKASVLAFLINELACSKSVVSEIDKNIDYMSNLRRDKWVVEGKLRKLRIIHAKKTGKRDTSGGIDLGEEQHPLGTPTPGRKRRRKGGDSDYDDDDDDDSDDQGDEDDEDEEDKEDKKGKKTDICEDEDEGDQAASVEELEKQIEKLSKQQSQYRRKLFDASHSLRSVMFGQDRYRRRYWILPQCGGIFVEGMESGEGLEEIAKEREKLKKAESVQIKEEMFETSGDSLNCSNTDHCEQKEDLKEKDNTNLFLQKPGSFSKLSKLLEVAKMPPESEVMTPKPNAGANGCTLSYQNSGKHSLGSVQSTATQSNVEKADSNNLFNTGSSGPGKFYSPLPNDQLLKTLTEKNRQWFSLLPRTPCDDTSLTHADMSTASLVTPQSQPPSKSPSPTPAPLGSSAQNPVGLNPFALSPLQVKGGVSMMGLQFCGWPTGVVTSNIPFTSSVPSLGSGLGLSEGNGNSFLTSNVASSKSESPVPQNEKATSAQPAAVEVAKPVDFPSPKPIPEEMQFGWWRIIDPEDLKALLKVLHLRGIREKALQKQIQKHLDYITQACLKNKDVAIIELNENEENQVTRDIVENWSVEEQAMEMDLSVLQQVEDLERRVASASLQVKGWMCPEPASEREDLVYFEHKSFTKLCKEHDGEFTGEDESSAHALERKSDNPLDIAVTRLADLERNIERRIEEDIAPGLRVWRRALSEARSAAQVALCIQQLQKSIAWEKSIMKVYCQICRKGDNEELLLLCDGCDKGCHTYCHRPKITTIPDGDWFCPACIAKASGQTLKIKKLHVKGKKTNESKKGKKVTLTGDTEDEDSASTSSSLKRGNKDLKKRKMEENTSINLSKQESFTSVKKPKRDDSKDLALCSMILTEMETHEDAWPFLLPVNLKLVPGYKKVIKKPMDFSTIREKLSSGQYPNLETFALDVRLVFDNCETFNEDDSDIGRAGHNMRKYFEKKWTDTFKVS
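Inhibition is scored as reduced AlphaScreen emission. The BAZ2B/b-H3(5-23)K14Ac complex (50 nM each) in PBS pH 7.4, 0.01% Tween-20 meets compound (up to 110 uM) for 30 min at RT before bead addition.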
JMJD2A Tudor inh – inhibitors of human JMJD2A Tudor domain | Potency, µM (top dose mostly 114 µM), for the others: at the top dose activity change, negative = inhibition, most hits filed as inhibitors | hit rate 4.4% among 390,000 | AlphaScreen JMJD2A-Tudor / H3K4me3 peptide binding | AID 504339 | O75164; also: % is scaled to controls: 0 for no effect and ±100 for the full control effect; nearly all actives have a fitted effect of over 50% in size
G9a inh – G9a (human) methyltransferase inhibition; Potency, µM (titrated, usually from 102 µM), for inactives: top-dose activity, negative = inhibition, hits mostly inhibitors; hit rate 8.8% among 350,000; G9a H3K9 monomethylation, AlphaScreen, 2 h; also: % is scaled to controls: 0 for no effect and ±100 for the full control effect; nearly all actives have a fitted effect of over 75% in size
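AlphaScreen read-out: biotin-H3K9 peptide (500 nM) methylation by 20 nM enzyme with 20 uM SAM, 2 h at room temperature after 15 min compound preincubation; anti-monomethyl H3K9 antibody plus donor/acceptor beads, 10 min dark.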
Sfp PPTase inh – Sfp phosphopantetheinyl transferase inhibition; hit rate 3.5% among 310,000; Potency, µM, for the others: largest response in the series, negative = inhibition, usual class: inhibitors; Q9F4F7; Biochemical Sfp PPTase activity, qHTS;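 also: the enzyme is Sfp with the accession as filed and its product quenches rhodamine fluorescence; 0% = enzyme reaction without inhibitor and -100% = no enzyme wells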
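Fluorescence-quenching assay with 15 nM Sfp, 5 uM rhodamine-CoA and 12.5 uM BHQ-2-labelled ybbR peptide in pH 7.6 Hepes/MgCl2 buffer. Enzyme was pre-incubated with compound for 15 min at room temperature. Rate was taken from the 30-min fluorescence change (525/598 nm).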
* hit, by the source's call; ? = inconclusive; . = no result shown; [ ] = dose if it differs, or a comment. Calls follow the shape of the dose curve; as a rule, active = well fitted curve in the direction sought with a large enough effect; inconclusive = small, poorly fitted or top-dose-only effect, or another doubt; inactive = no such curve, though single readings can be large; an effect the other way counts as inactive or inconclusive. Potency is read from the fitted curve at half-maximal effect.

SMILES	HP1b binding inh	PLK1 PBD inh	BAZ2B inh	JMJD2A Tudor inh	G9a inh	Sfp PPTase inh
Cc1cccc(CN2C(=O)/C(=C\c3ccc(C(=O)NCCCN4CCN(C)CC4)cc3)Oc3ccccc32)c1	.	.	-8%[57.1 µM]	.	?	50µM*
O=C(N/C(=C\c1ccco1)C(=O)N1CCC(O)CC1)c1ccccc1	10%	-3%	1%	-10%	?	10%
CCOC(=O)CSC1=NC(=O)/C(=C/c2ccc(OC)cc2)S1	16%	2.7µM*	-7%	-21%	7.1µM*	18µM*
CN(C)c1ncnc2c1ncn2C1CCCO1 (stereo not given)	-20%	-3%	.	-12%	.	.
CCc1cccc(CC)c1NC(=S)NCCc1c(C)[nH]c2ccc(C)cc12	-22%	-8%	28µM*	32µM*	40µM*	5%
C=CCN(CC=C)C(=S)NC(=O)c1ccc(-c2ccccc2)cc1	0%	-9%	6.3µM*	?	-1%	?
CCC(=O)Nc1nc(N)n(-c2ccccc2)n1	17%	-1%	?	-27%	6%[59 µM]	14%
O=C(CCN1CCCCCC1)c1ccccc1	38%	?	1%	6%[11.4 µM]	?	6%
S=c1nc(C2CCCCC2)[nH][nH]1	-46%	27µM*	1%	5µM*	?	56µM*
O=C1Nc2ccccc2/C1=N\N=C\C1=C(N2CCOCC2)C(=C\c2ccccc2)/CC1	.	.	7.1µM*	.	?	32µM*
Cc1csc2nc(-c3cccc(NC(=O)c4ccc(S(N)(=O)=O)cc4)c3)cn12	15%[57 µM]	.	3%	-22%	9%[59 µM]	.
COc1ccc(OC)c(CCNC(=O)c2ccc3c(c2)N(Cc2ccc(C)cc2)CCS3)c1	-4%	.	-35%	?	?	.
C/C(CC(=O)NCc1ccccc1Cl)=N/NC(=O)c1ccccn1	41%	-9%	-17%	-16%	-8%	-18%
CN1C(=O)c2ccc(NC(=O)c3c(C(=O)O)cccc3[N+](=O)[O-])cc2C1=O	16%	-14%	2%	-8%	40µM*	-8%
CCN(c1ccccc1)S(=O)(=O)c1ccc2[nH]cc(C(=O)NCCOC)c(=O)c2c1	0%	-4%	10%	-18%	13%[12.7 µM]	2%
CCC/C(=N\NC(=O)c1ccccc1C)c1ccccc1	67%	-16%	3%	-13%[57.1 µM]	9%[59 µM]	27%
CCOc1ccc(-n2c(=O)c3c4c(sc3n(CC(=O)NC(C)CC)c2=O)CCCC4)cc1 (stereo not given)	17%	.	5%	-12%	1%[59 µM]	.
COc1ccc(-c2nc(-c3ccccc3)c(-c3ccc(O)cc3)[nH]2)cc1	?	.	35µM*	28µM*	?	.
C1=C(CN2CCOCC2)COc2c1cccc2OC[C@@H]1CNCCO1	.	.	.	.	.	-1%
S=C(NCCCc1cnc[nH]1)NCCCN(Cc1ccccc1)c1ccc(Br)cn1	.	.	.	56µM*	.	.
O=C(CN1CCN(C(=O)c2ccccc2)CC1)Nc1cccc(S(=O)(=O)N2CCCC2)c1	22%	1%	11%	-17%	?	.
CCSc1nnc(NC(=O)c2nc3nc(C)cc(C)n3n2)s1	10%	2%	-39%	16µM*	-30%	?
Cc1ccc(-c2cc(C(=O)N(Cc3ccc(C(C)(C)C)cc3)Cc3ccco3)no2)cc1	95%	.	-26%	-10%	37%[59 µM]	.
CC(C)=CCC/C(C)=C/CNC(=O)C[C@H]1C[C@H](C(=O)N2CCCCC2)[C@@]2(CCc3ccccc3)c3[nH]c4cc(CCC(=O)N(C)C)ccc4c3CCN2C1=O	17%	-3%	.	-27%	.	.
COc1cc(C2C3=C(CC(C)(C)CC3=O)N(C)C3=C2C(=O)CC(C)(C)C3)cc(Br)c1O	49%	2%	12%	-10%	71µM*	-4%
SMILES	HP1b binding inh	PLK1 PBD inh	BAZ2B inh	JMJD2A Tudor inh	G9a inh	Sfp PPTase inh
CCN(CC)C(=O)c1sc(NC(=O)c2cccc([N+](=O)[O-])c2)c(C#N)c1C	35%	1%	-23%	18%	?	11%
COc1ccc(S(=O)(=O)n2oc(=O)cc2-c2ccccc2)cc1	13%	-17%	56µM*	-15%	40µM*	2%
COC(=O)/C=C1\S/C(=N/N=C/c2ccc(Cl)cc2)NC1=O	2%	30µM*	?	?	.	13%
CCc1ccc(N2C(=O)CC(N(CC3CCCO3)C(=O)/C=C/C(=O)O)C2=O)cc1 (stereo not given)	20%	-15%	-4%	-34%	89µM*	-4%
CC1Cc2nc(SCC(=O)NC3CCCCC3)n(C)c(=O)c2S1 (stereo not given)	33%	-13%	7%	-26%	-26%[59 µM]	20µM*
CCOC(=O)C1Oc2ccccc2C(c2ccccc2)=C1C(C)=O (stereo not given)	.	.	.	.	7%	1%
COCCn1nnnc1CN1CCC(O)(c2cccc(C(F)(F)F)c2)CC1	23%	-8%	-15%	-16%	79µM*	12%
O=C(Nc1ccccc1Cl)C1CCCN(S(=O)(=O)c2ccc(-n3cnnn3)cc2)C1 (stereo not given)	20%	-5%	3%	-5%	13%[59 µM]	21%
COCc1c(C(=O)N/N=C\c2ccccn2)nnn1-c1nonc1N	24%	5%	40µM*	79µM*	0.79µM*	56µM*
Cc1cccc(C2c3[nH]c4ccccc4c3CCN2Cc2cccn2-c2ncccn2)c1 (stereo not given)	?	-3%	32µM*	50µM*	.	-25%
Cc1noc(C)c1COC(=O)c1csc2c1CCCC2	73%	-2%	69%	74%	122%	.
CCCn1cnc2cc(NCc3ccccc3O)ccc21	4%	-9%	-30%	-36%	40µM*	10%
COc1ccc(CN2CCN(CCCCOc3ccc(Cl)cc3)CC2)c(OC)c1OC	?	-8%	18µM*	6.3µM*	14µM*	89µM*
Cc1ccc(C(=O)Nc2nc3nc(-c4ccccc4)cc(=O)n3[nH]2)cc1	64%	-15%	?	-2%	?	13%
COc1ccc2c(c1OC)C(=O)OC2Nc1nc(-c2ccc(-c3ccccc3)cc2)cs1 (stereo not given)	?	27µM*	?	?	40µM*	?
